Results taken from PubChem BioAssay (NCATS).
Inconclusive results are not listed. The source made the active and inactive calls. Calls follow the shape of the dose curve; as a rule, active = well fitted cell-killing curve with a large enough effect; inconclusive = small, poorly fitted or top-dose-only effect, or effect the other way; inactive = flat fitted curve, though single readings scatter.

Tests used:
Experiment in all cases: Primary qHTS to identify gynecologic anti-cancer compounds using libraries of approved drugs and bioactive compounds (AID 1345084); also: nearly all actives have a fitted effect of over 55% in size
Conditions in all cases: Gynecologic cancer cell panel viability, ATPlite luminescence, 48 h; series mostly up to 57.5 µM
[1] = system: JEG-3
Method in brief: (§1)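 48 h compound exposure at 37 C, 5% CO2; five-point qHTS. ATPlite luminescence readout of cell ATP.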

[2] = system: OV90
Method in brief: as §1

[3] = system: PA-1
Method in brief: as §1

[4] = system: SKOV3
Method in brief: as §1

[5] = system: Tov-21-G
Method in brief: as §1

[6] = system: Tov112D
Method in brief: as §1
% is scaled to controls: 0 for no effect and ±100 for the full control effect; potency is read from the fitted curve at half-maximal effect.

CC(=O)NC1C(OC(C)(C)C2CCC3(C)C=C(C4CCC5C4(C)CC(O)C4OC(C(C)(C)O)CCC45C)CCC3O2)OC(CO)C(O)C1O (stereo not given)
inactive: Potency [1] | Potency [2] | Potency [3] | Potency [4] | Potency [5] | Potency [6]

CC(C)=CCC[C@](C)(O)[C@H]1CC[C@]2(C)[C@@H]1[C@H](O)CC1[C@@]3(C)CC[C@H](O)C(C)(C)C3[C@@H](O[C@@H]3O[C@H](CO)[C@@H](O)[C@H](O)[C@H]3O[C@@H]3OC[C@@H](O)[C@H](O)[C@H]3O)C[C@]12C (stereo not given in full)
inactive: Potency [1] | Potency [2] | Potency [3] | Potency [4] | Potency [5] | Potency [6]

COc1cc(C(=O)OC[C@H]2O[C@@H](Oc3ccccc3/C=C/C(=O)O)[C@H](O)[C@@H](O)[C@@H]2O)cc(OC)c1OC
inactive: Potency [1] | Potency [2] | Potency [3] | Potency [4] | Potency [5] | Potency [6]

C=C[C@H]1[C@H](O[C@@H]2O[C@H](CO)[C@@H](O)[C@H](O)[C@H]2O)OC=C(C(=O)OC)[C@H]1CCOC(=O)c1cc(O)c(O)c(O)c1
inactive: Potency [1] | Potency [2] | Potency [3] | Potency [4] | Potency [5] | Potency [6]

CC(=O)OC1C(O)C2C(C)C3=CC(=O)OC3(O)CC2C2(C)CCCC(C)(CO)C12 (stereo not given)
inactive: Potency [1] | Potency [2] | Potency [3] | Potency [4] | Potency [5] | Potency [6]

COC(=O)CCC(=O)OC[C@]1(C)CCC[C@@]2(C)C3CC[C@]4(C)C=CC3(CCC12)C4 (stereo not given in full)
inactive: Potency [1] | Potency [2] | Potency [3] | Potency [4] | Potency [5] | Potency [6]

CC(C)(O)/C=C/CC(C)(O)C1C(O)CC2(C)C3CCC4C(C)(C)C(=O)CCC4(C)C3CCC12C (stereo not given)
inactive: Potency [1] | Potency [2] | Potency [3] | Potency [4] | Potency [5] | Potency [6]

CC1(C)CC[C@]2(CO[C@@H]3O[C@H](CO)[C@@H](O)[C@H](O)[C@H]3O)[C@@H](O)C[C@]3(C)C(=CCC4[C@@]5(C)CC[C@H](O[C@@H]6O[C@H](CO[C@@H]7O[C@H](CO[C@@H]8OC[C@@H](O)[C@H](O)[C@H]8O)[C@@H](O)[C@H](O)[C@H]7O)[C@@H](O)[C@H](O)[C@H]6O)C(C)(C)C5CC[C@]43C)[C@@H]2C1 (stereo not given in full)
inactive: activity change, negative = cytotoxicity [1] 1.67% [at 11.6 µM] | activity change, negative = cytotoxicity [2] -3.63% [at 11.6 µM] | activity change, negative = cytotoxicity [3] -8.81% [at 11.6 µM] | activity change, negative = cytotoxicity [4] -1.91% [at 11.6 µM] | activity change, negative = cytotoxicity [5] 4.01% [at 11.6 µM] | activity change, negative = cytotoxicity [6] -1.63% [at 11.6 µM]

OC[C@H]1O[C@@H](Oc2cc(O)c3c(c2)O[C@@H](c2ccc(O)cc2)[C@H](O)C3)[C@H](O)[C@@H](O)[C@@H]1O
inactive: Potency [1] | Potency [2] | Potency [3] | Potency [4] | Potency [5] | Potency [6]

COc1ccc(Cl)c(Nc2nc3ccccc3nc2NS(=O)(=O)c2cccc(NC(=O)C(C)(C)N)c2)c1
inactive: Potency [1] | Potency [2] | Potency [3] | Potency [4] | Potency [5] | Potency [6]

[N-]=[N+]=N[C@]1(CO)O[C@@H](n2ccc(=O)[nH]c2=O)[C@@H](O)[C@@H]1O
inactive: Potency [1] | Potency [2] | Potency [3] | Potency [4] | Potency [5] | Potency [6]

c1cn2cc(-c3ccc4cn[nH]c4c3)nc(Nc3ccc(N4CCOCC4)cc3)c2n1
active: Potency [1] 2820 nM | Potency [2] 1780 nM | Potency [3] 1780 nM | Potency [4] 2820 nM | Potency [5] 2240 nM | Potency [6] 2240 nM

CC1COC2(OC3CC4C5CC(O[C@@H]6O[C@H](C)[C@@H](O[C@@H]7O[C@@H](C)[C@H](O)[C@@H](O)[C@H]7O)[C@H](O)[C@H]6O)C6CC(O)CCC6(C)C5CCC4(C)C3C2C)C(O)C1 (stereo not given in full)
inactive: Potency [1] | Potency [2] | Potency [3] | Potency [4] | Potency [5] | Potency [6]

CC1CCC2(C=O)C(CO)=CCCC2C1(C)CC(=O)O (stereo not given)
inactive: Potency [1] | Potency [2] | Potency [3] | Potency [4] | Potency [5] | Potency [6]

C=C1C(OC(=O)/C(C)=C\C)[C@@]23CCC4[C@@](C)(CCC[C@@]4(C)C(=O)O)C2CC[C@H]1C3OC(C)=O (stereo not given in full)
inactive: Potency [1] | Potency [2] | Potency [3] | Potency [4] | Potency [5] | Potency [6]

C[C@@H]1O[C@@H](O[C@H]2[C@H](O)[C@@H](C(=O)O)O[C@@H](O[C@H]3CC[C@@]4(C)C(CC[C@]5(C)C4CC=C4C6CC(C)(C)CC[C@]6(C(=O)O)CC[C@]45C)C3(C)C)[C@@H]2O[C@@H]2OC[C@@H](O)[C@H](O)[C@H]2O)[C@H](O)[C@H](O)[C@H]1O (stereo not given in full)
inactive: activity change, negative = cytotoxicity [1] 3.19% [at 11.6 µM] | activity change, negative = cytotoxicity [2] 2.8% [at 11.6 µM] | activity change, negative = cytotoxicity [3] 4.01% [at 11.6 µM] | activity change, negative = cytotoxicity [4] -0.245% [at 11.6 µM] | activity change, negative = cytotoxicity [5] 13.2% [at 11.6 µM] | activity change, negative = cytotoxicity [6] 4.42% [at 11.6 µM]

CC(=O)CCC1=C(C)C(O[C@@H]2O[C@H](CO)[C@@H](O)[C@H](O)[C@H]2O)C(O)CC1(C)C (stereo not given in full)
inactive: Potency [1] | Potency [2] | Potency [3] | Potency [4] | Potency [5] | Potency [6]

O=C(O)c1cccc(S(=O)(=O)N2CCc3ccccc3C2)c1
inactive: Potency [1] | Potency [2] | Potency [3] | Potency [4] | Potency [5] | Potency [6]

O=C(O)CC(=O)OC[C@H]1O[C@@H](Oc2ccc3c(c2)OC[C@H]2c4cc5c(cc4O[C@@H]32)OCO5)[C@H](O)[C@@H](O)[C@@H]1O
inactive: Potency [1] | Potency [2] | Potency [3] | Potency [4] | Potency [5] | Potency [6]

COc1ccc(C[C@H](N)C(=O)N[C@@H]2[C@H](O)[C@H](n3cnc4c(N(C)C)ncnc43)O[C@@H]2CO)cc1
active: Potency [1] 3550 nM | Potency [2] 7940 nM | Potency [3] 1000 nM | Potency [4] 2820 nM | Potency [5] 4470 nM | Potency [6] 1780 nM

Cc1ccc(C)c(OCCn2cc(C(=O)O)c3ccccc32)c1
inactive: Potency [1] | Potency [2] | Potency [3] | Potency [4] | Potency [5] | Potency [6]

CC(=O)N[C@H]1[C@H](O[C@H]2CC[C@@]3(C)C(CC[C@]4(C)C3CC=C3C5CC(C)(C)CC[C@]5(C(=O)O)[C@H](O)C[C@]34C)C2(C)C)O[C@H](CO[C@@H]2OC[C@H](O)[C@H](O)[C@H]2O[C@@H]2OC[C@@H](O)[C@H](O)[C@H]2O)[C@@H](O)[C@@H]1O (stereo not given in full)
inactive: activity change, negative = cytotoxicity [1] 4.23% [at 11.6 µM] | activity change, negative = cytotoxicity [2] 9.62% [at 11.6 µM] | activity change, negative = cytotoxicity [3] 3.95% [at 11.6 µM] | activity change, negative = cytotoxicity [4] 10.7% [at 11.6 µM] | activity change, negative = cytotoxicity [5] -0.0551% [at 11.6 µM] | activity change, negative = cytotoxicity [6] -18.9% [at 11.6 µM]

C[C@@H]1CC[C@]2(C(=O)O)CC[C@]3(C)C(=CCC4[C@@]5(C)CC[C@H](O)C(C)(C)C5C(O)C[C@]43C)[C@@H]2[C@]1(C)O (stereo not given in full)
inactive: Potency [1] | Potency [2] | Potency [3] | Potency [4] | Potency [5] | Potency [6]

CC(=O)N1CCc2ccc(O)c(OC3OC(COC4OCC(O)(CO)C4O)C(O)C(O)C3O)c2C1Cc1ccc(O)cc1 (stereo not given)
inactive: Potency [1] | Potency [2] | Potency [3] | Potency [4] | Potency [5] | Potency [6]

CC(C)c1cc(C(=O)N2CC[C@H](NC(=O)C3CC3)C2)n[nH]1
inactive: Potency [1] | Potency [2] | Potency [3] | Potency [4] | Potency [5] | Potency [6]
